Measured values: PubChem BioAssay (Tox21)
Values joined by “and” are separate entries in the source; they are usually repeats but may differ in a detail not shown here. Equal values may be shown once. Results filed as inconclusive are left out. Where a structure was tested more than once in an assay, its records may differ in their call. Active and inactive are the calls of the source. Unless noted, calls come from the whole dose curve; as a rule, active = well fitted curve in the direction sought with a large enough effect in the repeat runs; inconclusive = weak or mixed curves; inactive = no such curve, though single readings can be large; an effect the other way counts as inactive or inconclusive.

Experiments:
[1] = qHTS assay to identify small molecule agonists of the androgen receptor (AR) signaling pathway in the presence of an antagonist - cell viability counter screen (AID 1259379); note: nearly all actives have a fitted effect of over 25% in size; note: potency is the fitted concentration of half-maximal effect
Summary of the method: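 MDA-kb2 cells (MMTV-luciferase, AR/GR), 3,000/well, 5 h attachment, then 3.0 µM nilutamide (final) and compounds at 15 concentrations. Viability by CellTiter-Fluor fluorescence after 16 h at 37 °C, 0% CO2, in the reporter wells.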

[2] = qHTS assay to identify small molecule agonists of the estrogen receptor beta (ER-beta) signaling pathway - cell viability counter screen (AID 1259380); note: nearly all actives have a fitted effect of over 30% in size; note: potency is the fitted concentration of half-maximal effect
Summary of the method: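 ER-beta-UAS-bla HEK293T cells in medium with 2% charcoal-stripped FBS, pre-incubated 6 hr, then treated 16 hr at 37C. Cytotoxicity read in the same wells by CellTiter-Glo luminescence after 30 min at room temperature.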

[3] = qHTS assay to identify small molecule antagonists of the estrogen receptor beta (ER-beta) signaling pathway - cell viability counter screen (AID 1259382); note: nearly all actives have a fitted effect of over 55% in size; note: potency is the fitted concentration of half-maximal effect
Summary of the method: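 ER-beta-UAS-bla HEK293T cells in 2% charcoal-stripped FBS medium, treated with compound plus 1 nM 17-beta-estradiol for 16 h at 37C. Viability read by CellTiter-Glo luminescence after 30 min at room temperature in the same wells.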

[4] = molecular target: Estrogen receptor (Homo sapiens) (UniProt P03372); assay: qHTS assay to identify small molecule agonists of the estrogen receptor alpha (ER-alpha) signaling pathway in the presence of an antagonist (AID 1259383; calls by dose curve; note: nearly all actives have a fitted effect of over 15% in size; note: potency is the fitted concentration of half-maximal effect; for activation: top concentration of the series differs between compounds)
Summary of the method: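 VM7Luc4E2 cells express endogenous full-length ER-alpha with an ERE-luciferase reporter and were hormone-deprived for 5 days. Compounds at 15 concentrations were added with 10.0nM ICI-182,780 for 22hr at 37C. Luminescence was read with ONE-Glo.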

[5] = molecular target: Thyrotropin receptor (Homo sapiens) (UniProt P16473); assay: qHTS assay to identify small molecule antagonists of the thyroid stimulating hormone receptor (TSHR) signaling pathway (AID 1259385; calls by dose curve; note: nearly all actives have a fitted effect of over 20% in size; note: potency is the fitted concentration of half-maximal effect)
Summary of the method: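 TSHR-HEK293 cells were plated and held 18 h at 37C/5% CO2, then given compound plus Ro20-1724 and stimulated with TSH at 1.5 ng/mL final. After 30 min at room temperature, cAMP was detected with cAMP-d2/anti-cAMP-cryptate (1 h) by fluorescence.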

[6] = qHTS assay to identify small molecule agonists of the estrogen receptor alpha (ER-alpha) signaling pathway in the presence of an antagonist - cell viability counter screen (AID 1259386);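 note: cells exposed to compounds for 22 h at 37 °C before the viability read; nearly all actives have a fitted effect of over 30% in size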; note: potency is the fitted concentration of half-maximal effect
Summary of the method: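 Cell viability in VM7Luc4E2 cells (endogenous full-length ER-alpha) measured by CellTiter-Fluor fluorescence in the same wells as the luciferase screen. Cells pre-cultured 5 days in charcoal-stripped serum, then treated 22 h with compounds at 15 concentrations plus 10.0nM ICI-182,780.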

[7] = molecular target: Progesterone receptor (Homo sapiens) (UniProt P06401); assay: qHTS assay to identify small molecule agonists of the progesterone receptor (PR) signaling pathway (AID 1346784; calls by dose curve; note: nearly all actives have a fitted effect of over 30% in size)
Summary of the method: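 Compounds were tested for PR agonism in HEK 293T cells bearing a beta-lactamase gene under UAS control. Treatment lasted 16 hr at 37C; signal came from fluorescence of a FRET substrate.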

[8] = qHTS assay to identify small molecule agonists or antagonists of the thyroid stimulating hormone receptor (TSHR) signaling pathway - wild type cell line counter screen (AID 1259384; calls by dose curve)
Summary of the method: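 Wild-type HEK293 cells were plated 18 h at 37 C/5% CO2, pin-dosed with compound plus Ro20-1724 medium, held 30 min at room temperature, then given cAMP-d2 and anti-cAMP-cryptate; fluorescence was read after 1 h. Fifteen concentrations, triplicate.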

[9] = molecular target: Estrogen receptor beta (Homo sapiens) (UniProt Q92731); assay: qHTS assay to identify small molecule agonists of the estrogen receptor beta (ER-beta) signaling pathway (AID 1259377; active = well fitted activation curve with a large enough effect in the signal ratio in the repeat runs, not every such curve was filed as active; the % refers to the signal ratio)
Summary of the method: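 Read-out: beta-lactamase FRET fluorescence. Cell line: ER-beta-UAS-bla HEK293T in 2% charcoal-stripped FBS. Exposure: 16 hr at 37C. Substrate step: 2 h at room temperature.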

[10] = molecular target: Estrogen receptor beta (Homo sapiens) (UniProt Q92731); assay: qHTS assay to identify small molecule antagonists of the estrogen receptor beta (ER-beta) signaling pathway (AID 1259378; active = well fitted inhibition curve with a large enough effect in the signal ratio in the repeat runs, not every such curve was filed as active; the % refers to the signal ratio; note: potency is the fitted concentration of half-maximal effect)
Summary of the method: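 ER-beta-UAS-bla HEK293T (GripTite) cells in 2% charcoal-stripped FBS medium were preincubated 6 hr at 37C, dosed with compound, then stimulated with 1 nM E2 (final) for 16 hr; beta-lactamase reporter read by B/G FRET fluorescence after 2 hr substrate loading.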

Measured: Potency

Sequence of Estrogen receptor (Homo sapiens) (P03372 whole entry, looked up): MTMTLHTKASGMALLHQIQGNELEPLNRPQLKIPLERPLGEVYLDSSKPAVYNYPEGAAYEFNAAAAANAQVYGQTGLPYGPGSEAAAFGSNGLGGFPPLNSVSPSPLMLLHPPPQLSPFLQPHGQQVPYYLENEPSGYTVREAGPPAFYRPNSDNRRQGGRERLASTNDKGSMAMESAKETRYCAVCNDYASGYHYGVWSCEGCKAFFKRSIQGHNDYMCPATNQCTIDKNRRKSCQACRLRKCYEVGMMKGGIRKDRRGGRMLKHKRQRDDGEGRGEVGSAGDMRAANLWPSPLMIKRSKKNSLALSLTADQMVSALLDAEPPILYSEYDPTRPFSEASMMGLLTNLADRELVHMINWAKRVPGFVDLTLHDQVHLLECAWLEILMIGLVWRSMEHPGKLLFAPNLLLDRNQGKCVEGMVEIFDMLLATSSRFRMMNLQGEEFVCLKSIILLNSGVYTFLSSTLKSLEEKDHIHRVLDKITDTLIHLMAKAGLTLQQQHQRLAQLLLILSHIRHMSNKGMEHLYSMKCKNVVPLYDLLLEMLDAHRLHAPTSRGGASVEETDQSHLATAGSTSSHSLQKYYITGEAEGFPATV
Sequence of Progesterone receptor (Homo sapiens) (P06401 whole entry, looked up): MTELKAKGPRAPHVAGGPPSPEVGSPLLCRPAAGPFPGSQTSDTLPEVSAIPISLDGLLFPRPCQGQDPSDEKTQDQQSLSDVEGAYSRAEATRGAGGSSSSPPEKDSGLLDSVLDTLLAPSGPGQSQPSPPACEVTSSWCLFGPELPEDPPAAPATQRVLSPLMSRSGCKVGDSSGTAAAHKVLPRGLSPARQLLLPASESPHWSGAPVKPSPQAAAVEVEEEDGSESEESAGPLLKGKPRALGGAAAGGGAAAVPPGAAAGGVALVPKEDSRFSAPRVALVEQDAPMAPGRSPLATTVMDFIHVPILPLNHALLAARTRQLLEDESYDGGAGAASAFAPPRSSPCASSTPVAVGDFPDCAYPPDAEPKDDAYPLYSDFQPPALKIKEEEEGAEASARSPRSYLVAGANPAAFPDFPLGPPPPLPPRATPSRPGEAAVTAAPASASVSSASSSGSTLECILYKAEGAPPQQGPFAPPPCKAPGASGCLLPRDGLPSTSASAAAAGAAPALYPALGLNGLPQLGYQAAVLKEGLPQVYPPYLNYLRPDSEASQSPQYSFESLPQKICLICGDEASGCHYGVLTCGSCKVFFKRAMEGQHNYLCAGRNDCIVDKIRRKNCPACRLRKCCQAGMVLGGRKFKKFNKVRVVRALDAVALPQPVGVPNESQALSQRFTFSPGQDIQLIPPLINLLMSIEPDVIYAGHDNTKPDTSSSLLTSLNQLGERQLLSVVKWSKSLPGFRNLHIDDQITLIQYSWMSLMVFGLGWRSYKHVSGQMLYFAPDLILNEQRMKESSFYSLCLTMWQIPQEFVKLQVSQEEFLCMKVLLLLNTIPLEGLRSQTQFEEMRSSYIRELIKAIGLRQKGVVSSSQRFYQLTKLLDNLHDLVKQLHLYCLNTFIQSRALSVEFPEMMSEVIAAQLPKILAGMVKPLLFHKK
Sequence of Estrogen receptor beta (Homo sapiens) (Q92731 whole entry, looked up): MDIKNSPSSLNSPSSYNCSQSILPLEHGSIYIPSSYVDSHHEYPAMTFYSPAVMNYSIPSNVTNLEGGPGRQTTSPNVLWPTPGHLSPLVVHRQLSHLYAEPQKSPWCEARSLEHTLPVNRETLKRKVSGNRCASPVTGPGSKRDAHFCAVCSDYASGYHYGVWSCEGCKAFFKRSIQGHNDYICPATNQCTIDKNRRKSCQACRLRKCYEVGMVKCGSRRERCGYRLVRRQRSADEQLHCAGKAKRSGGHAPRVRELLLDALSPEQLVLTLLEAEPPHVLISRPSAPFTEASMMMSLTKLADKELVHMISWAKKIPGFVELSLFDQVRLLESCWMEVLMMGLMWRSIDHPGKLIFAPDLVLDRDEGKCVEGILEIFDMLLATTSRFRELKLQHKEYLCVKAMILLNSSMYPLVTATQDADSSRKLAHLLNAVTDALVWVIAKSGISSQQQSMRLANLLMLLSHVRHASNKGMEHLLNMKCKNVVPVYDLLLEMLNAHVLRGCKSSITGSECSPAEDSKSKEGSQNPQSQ
Sequence of Thyrotropin receptor (Homo sapiens) (P16473 whole entry, looked up): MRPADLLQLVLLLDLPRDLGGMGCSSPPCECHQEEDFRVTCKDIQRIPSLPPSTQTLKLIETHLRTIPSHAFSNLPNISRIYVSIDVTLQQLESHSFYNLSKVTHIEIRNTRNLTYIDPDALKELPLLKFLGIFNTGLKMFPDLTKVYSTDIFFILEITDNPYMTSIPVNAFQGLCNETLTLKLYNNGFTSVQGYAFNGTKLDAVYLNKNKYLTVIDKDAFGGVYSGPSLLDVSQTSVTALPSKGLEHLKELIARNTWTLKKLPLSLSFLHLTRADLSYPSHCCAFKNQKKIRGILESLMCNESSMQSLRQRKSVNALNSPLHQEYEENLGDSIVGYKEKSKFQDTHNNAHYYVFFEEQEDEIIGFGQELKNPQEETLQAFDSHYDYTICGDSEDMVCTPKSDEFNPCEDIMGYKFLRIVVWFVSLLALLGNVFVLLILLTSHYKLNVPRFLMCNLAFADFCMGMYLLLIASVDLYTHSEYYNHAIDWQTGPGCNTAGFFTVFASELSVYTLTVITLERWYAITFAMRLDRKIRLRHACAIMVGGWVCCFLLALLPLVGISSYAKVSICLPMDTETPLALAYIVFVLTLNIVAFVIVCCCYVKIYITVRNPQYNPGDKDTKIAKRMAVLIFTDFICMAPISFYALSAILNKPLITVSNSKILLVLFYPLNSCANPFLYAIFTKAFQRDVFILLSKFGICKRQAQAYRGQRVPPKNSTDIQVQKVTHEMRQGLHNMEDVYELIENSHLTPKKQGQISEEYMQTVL

O=C(O)CP(=O)(O)O
not listed: [8] | [9] | [10]
inactive: all other assays above

CC1COc2c(N3CCN(C)CC3)c(F)cc3c(=O)c(C(=O)O)cn1c23 (stereo not given)
not listed: [4] | [9] | [10]
inactive: all other assays above

CCN(CC)C(=S)SSC(=S)N(CC)CC
active: [2] 222 nM and 133 nM
not listed: [3] | [10]
inactive: all other assays above

CC(C)CCOC(=O)c1ccc(N(C)C)cc1
active: [4] 2.98 µM
inactive: [9] | [1] | [2] | [8] | [7]

CC[C@@H](N)CO
inactive: [1] | [2] | [3] | [4] | [6] | [7]

CCn1cc(C(=O)O)c(=O)c2cc(F)c(N3CCNC(C)C3)c(F)c21 (stereo not given)
not listed: [9] | [10]
inactive: all other assays above

CC(=O)CC(=O)Nc1ccc2[nH]c(=O)[nH]c2c1
not listed: [9] | [10]
inactive: all other assays above

CCCCC/C=C/CC1CC(=O)OC1=O (stereo not given)
not listed: [9] | [10]
inactive: all other assays above

CCOc1ccc2c(c1)C(C)=CC(C)(C)N2
not listed: [9] | [10]
inactive: all other assays above

CCCCCCCCCCCC[N+](C)(C)C
inactive: [8] | [5] | [7]
active: [1] 13.6 µM and 9.69 µM and 13.7 µM | [2] 60.9 µM | [3] 68.6 µM

Cc1occc(=O)c1OC(=O)C(C)C
not listed: [4] | [5] | [10]
inactive: all other assays above

NCCCCCC(=O)O
not listed: [6] | [9] | [10]
inactive: all other assays above

CC(=O)O[C@]1(C(C)=O)CC[C@H]2[C@@H]3C[C@H](C)C4=CC(=O)CC[C@]4(C)[C@H]3CC[C@@]21C
not listed: [7] | [9] | [10]
inactive: all other assays above

CCCCCCCCCCCCc1ccccc1O
active: [10] 1.35 µM | [1] 61.1 µM | [2] 30.2 µM and 27.3 µM | [3] 47.9 µM and 43.3 µM | [6] 68.6 µM

CCCN[C@H]1CCc2nc(N)sc2C1
not listed: [4] | [9] | [10]
inactive: all other assays above

CCC[C@H](N[C@@H](C)C(=O)N1[C@H](C(=O)O)C[C@@H]2CCCC[C@@H]21)C(=O)OCC
not listed: [8] | [9] | [10]
inactive: all other assays above

CC(N)=O
not listed: [4] | [10]
inactive: all other assays above

O=C(O)c1cccc(C(=O)O)c1
not listed: [6] | [9] | [10]
inactive: all other assays above

Cc1cc(C2(c3cc(C)c(O)cc3C)OS(=O)(=O)c3ccccc32)c(C)cc1O
inactive: [2] | [3] | [5] | [7]
43.3 µM (active) and inactive: [4]
active: [1] 54.5 µM and 27.3 µM | [6] 30.6 µM and 21.7 µM

CCC(C)(Oc1ccc(C2(c3ccc(OC(C)(CC)C(=O)O)cc3)CCCCC2)cc1)C(=O)O (stereo not given)
inactive: [1] | [2] | [3] | [4] | [8] | [7]

CCN(CC)CCOc1ccc(/C(=C(\Cl)c2ccccc2)c2ccccc2)cc1
active: [10] 0.266 µM | [1] 44.2 µM and 29.8 µM | [2] 49.6 µM and 29.8 µM | [3] 44.2 µM and 29.8 µM | [5] 29.8 µM

CCc1ccc(C(c2ccc(CC)cc2)C(Cl)Cl)cc1
not listed: [9] | [10]
inactive: all other assays above

NC(N)=NC(=O)Cc1c(Cl)cccc1Cl
inactive: [1] | [2] | [3] | [5] | [6] | [7]

CC(COc1ccccc1)N(CCCl)Cc1ccccc1 (stereo not given)
active: [1] 55 µM and 61.1 µM | [2] 54.5 µM
inactive: [8] | [6] | [7]

NC12CC3CC(CC(C3)C1)C2
inactive: [1] | [2] | [6] | [7]

c1ccc2cc3c(ccc4ccccc43)cc2c1
inactive: [1] | [2] | [8] | [5] | [7]

O=C1OC2(c3ccc(O)cc3Oc3cc(O)ccc32)c2ccccc21
inactive: [2] | [4] | [8] | [5]

CC(C)C(=O)c1c(C(C)C)nn2ccccc12
inactive: [1] | [2] | [6] | [7]

c1cc(C(c2ccc(OCC3CO3)cc2)C(c2ccc(OCC3CO3)cc2)c2ccc(OCC3CO3)cc2)ccc1OCC1CO1 (stereo not given)
inactive: [1] | [3] | [4] | [8] | [5] | [7]

CNC1(C)C2CCC(C2)C1(C)C (stereo not given)
inactive: [1] | [2] | [7]
